PubChem BioAssay (EPA / NIEHS)
Results filed as inconclusive are left out. The source made the active and inactive calls. How the source made its calls: active means hit-call score of the fitted dose curve at least 0.9, where 1 is the maximum; inconclusive means response in the unintended direction; inactive means score below 0.9.

What follows are molecules tested against human Vitamin D Receptor (VDR), VDR (gene 7421) (UniProt P11473) (assay: ATG_VDR_TRANS: Attagene TRANS-FACTORIAL HepG2 Assay for human Vitamin D Receptor (VDR) (AID 2283022)).
human Vitamin D Receptor (VDR), VDR (gene 7421), sequence (P11473 whole entry, looked up, the tested form may be a part): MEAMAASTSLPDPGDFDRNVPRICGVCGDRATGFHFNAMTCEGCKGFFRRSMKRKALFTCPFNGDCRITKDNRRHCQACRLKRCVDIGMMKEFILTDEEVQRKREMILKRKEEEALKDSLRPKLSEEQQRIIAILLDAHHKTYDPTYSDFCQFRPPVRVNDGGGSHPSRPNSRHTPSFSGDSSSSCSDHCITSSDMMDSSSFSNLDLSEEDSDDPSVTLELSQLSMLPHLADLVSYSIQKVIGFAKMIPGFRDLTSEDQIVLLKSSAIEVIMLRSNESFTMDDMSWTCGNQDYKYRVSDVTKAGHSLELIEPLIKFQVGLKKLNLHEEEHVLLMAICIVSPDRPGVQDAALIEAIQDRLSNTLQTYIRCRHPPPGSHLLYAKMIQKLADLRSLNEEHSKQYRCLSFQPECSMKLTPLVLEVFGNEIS
Procedure, shortened: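 Fluorescence of labelled reporter cDNA fragments, resolved by capillary electrophoresis, gives mRNA induction after 24 h treatment of HepG2 cells carrying transfected Gal4-fusion reporter units. Activity is fitted in the positive direction with DMSO as baseline.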

SMILES | outcome
CC(C)[C@@H]1CC[C@@H](C)C[C@H]1O | inactive
CC1CNCC(C)O1 (configuration not stated) | inactive
O=CC(F)(F)C(F)(F)C(F)(F)C(F)F | inactive
CCC1CO1 (configuration not stated) | inactive
c1cnc2c(c1)ccc1cccnc12 | inactive
Cc1cc(Cc2cc(C)cc(C(C)(C)C)c2O)c(O)c(C(C)(C)C)c1 | inactive
OCC1CCC(CO)CC1 (configuration not stated) | inactive
Nc1cc(Cl)c(-c2cc(Cl)c(N)cc2Cl)cc1Cl | inactive
CC(C)c1c(C(=O)Nc2ccccc2)c(-c2ccccc2)c(-c2ccc(F)cc2)n1CC[C@@H](O)C[C@@H](O)CC(=O)O | inactive
CC(C)(O)C(=O)c1ccccc1 | inactive
Cc1ccc2ccc3ccc(C)cc3c2c1 | inactive
C=CC(F)(F)C(F)(F)C(F)(F)C(F)(F)F | inactive
C=CC(=O)OCCN(CC)CC | inactive
CCCCCCCCCC=CCC1CC(=O)OC1=O (configuration not stated) | inactive
CCCCCCCCCCCCCC[n+]1ccccc1 | inactive
O=C(C=C(O)C(F)(F)F)C(F)(F)F | inactive
CCCCCCc1ccc(N)cc1 | inactive
CCN(CCC#N)c1ccccc1 | inactive
Cc1ccc(C)c(S(=O)(=O)O)c1 | inactive

SMILES | outcome
NNC(=O)CCCCC(=O)NN | inactive
O=CC(F)(F)C(F)(F)C(F)(F)F | inactive
CC1CCC(CO)CC1 (configuration not stated) | inactive
C=CCOCC(CO)(CO)CO | inactive
CCCCCCCCCCCCOC(=O)c1cc(O)c(O)c(O)c1 | inactive
FC(F)(F)C1(F)C(F)(F)C(F)(F)C(F)(F)C(F)(C(F)(F)F)C1(F)F (configuration not stated) | inactive
C=C(c1ccc(C(=O)O)cc1)c1cc2c(cc1C)C(C)(C)CCC2(C)C | inactive
O=C(OC(=O)C(F)(F)C(F)(F)F)C(F)(F)C(F)(F)F | inactive
CCc1cccc(CC)c1NC(=O)C(=O)O | inactive
C[N+](C)(CCCNS(=O)(=O)CCC(F)(F)C(F)(F)C(F)(F)C(F)(F)C(F)(F)C(F)(F)F)CC(=O)[O-] | inactive
O=C(c1cc(O)c(O)c(O)c1)c1ccc(O)c(O)c1O | inactive
CCOC(=O)c1nc(C(Cl)(Cl)Cl)n(-c2ccc(Cl)cc2Cl)n1 | inactive
O=S(=O)(c1ccc(OCc2ccccc2)cc1)c1ccccc1O | inactive
FC(F)(F)C1(F)C(F)(F)C(F)(F)C(F)(F)C1(F)F | inactive
CCCCCC(C)OC(=O)COc1ccc(Cl)c2cccnc12 (configuration not stated) | inactive
CCOCCOCC | inactive
C=CC(=O)OCCC(F)(F)C(F)(F)C(F)(F)C(F)(F)C(F)(F)C(F)(F)F | inactive
Oc1cccc2c(O)cccc12 | inactive
